Results on 40 molecules are retold here after PubChem BioAssay (NCATS).

Unmarked numbers belong to inactive results. A call without a number means that no potency is given here. Active and inactive are the calls of the source. The call rests on the fitted dose curve; in most records, active means well fitted curve in the direction sought with a large enough effect; inconclusive means small, poorly fitted or top-dose-only effect, or another doubt; inactive means no such curve, though single readings can be large or run the other way. Bridge positions count the residues as written; N and C are the ends. Square brackets hold non-standard residues; d marks the D form. Side chains are listed from the residue outwards. Peptide text beside a SMILES is read from it. * marks the point of attachment. Phg(4-OMe) = COc1ccc([C@H](N)C(=O)O)cc1; d(aIle) = CC[C@H](C)[C@@H](N)C(=O)O; d(aThr) = C[C@@H](O)[C@@H](N)C(=O)O; NMeF = CN[C@@H](Cc1ccccc1)C(=O)O; Isobutyryl = CC(C)C(=O)*

The nature of this test: qHTS for ATAD5 Agonist screened against the NCATS CANVASS Library (AID 1347367). The settings on record: HEK293T ATAD5-luciferase reporter, luminescence, 16 h; series mostly up to 46.1 µM. An excerpt:
Natural products and their derivatives continue to be wellsprings of nascent therapeutic potential. However, many laboratories have limited resources for biological evaluation, leaving their previously isolated or synthesized compounds largely or completely untested. To address this issue, the Canvass library of natural products was assembled (https://tripod.nih.gov/canvass), in collaboration with academic and industry researchers, for quantitative high-throughput screening (qHTS) across a diverse set of cell-based and biochemical assays. The pure (>85% purity by liquid chromatography/mass spectrometry [LC/MS]) Canvass library of 346 natural products were submitted by 45 academic laboratories and companies around the world. We collected pure natural products to circumvent deconvolution and structure elucidation due to time and resource limitations. The library was formatted into 1536-well plates and evaluated in 50 qHTS (in an 11-pnt concentration series) bioassays with broad scope of disease-relevant mechanisms. The resulting data set from 50 different assays was then systematically analyzed to identify overall trends and specific natural products with interesting biological activities. Reported herein are the results of each individual qHTS and their corresponding assay protocol. Human ATAD5 is a biomarker for identifying gentoxic compounds because ATAD5 protein levels increase post-transcriptionally in response to DNA damage. A cell-based assay is used to detect DNA damage inducers and genotoxic compounds as well. The assay is based upon a luciferase reporter gene under control of ATAD5 that has been stably integrated into HEK 293T cells. Luminescence intensity is proportional to ATAD5 expression. National Center for Advancing Translational Sciences (NCATS), Rockville, MD National Institute of Health (NIH), Bethesda, Maryland
ATAD5 Agonist assay protocol: 1. In a 1536 well, tissue culture treated white solid bottom plates (Greiner Bio-One North America), 5 uL of HEK293T-ATAD5 cell solution (2000 cells / well) was dispensed using the Multidrop Combi dispenser (Thermo Fisher Scientific). 2. The assay plates were incubated for 5hr at 37C, 5% CO2 to allow the cells to acclimate and attach. 3. Controls and compounds were pin transferred (~23 nL volume) to the assay plates via Wako Pin-tool (Wako Automation, Richmond VA) equipped with a 1536 pin head. The compounds were transferred to columns 5-48 resulting in a final concentration ranging from 0.6nM to 92uM. Methyl methanesulfonate (MMS) was used as a control in various concentrations (columns 1: dose response, column2: 0.7mM, and column3: 0.6mM). DMSO (0.46% final concentration was used as a negative control. 4. The assay plates were further incubated in the dark at 37C, 5% CO2 for 16hr. 5. To measure cell viability, 1uL of CellTiter-Fluor (Promega) reagent was then added to the assay plates (column 1-48, rows 1-32). The assay plates were incubated in the dark for 1hr at 37C, 5% CO2. 6. A first readout of fluorescence signal was acquired via the ViewLux (PerkinElmer) plate reader using filter sets for AFC (380-400nmEx/505Em) and 1 second exposure setting. 7. To measure ATAD5 activation, 4uL of Amplite (AAT Bioquest) reagent was then added to the assay plates (column 1-48, rows 1-32). The assay plates were further incubated in the dark at room temperature for 30min. 8. A second readout of luminescence signal was acquired via the ViewLux plate reader using a clear emission filter, 10 second exposure setting. Fox JT1, et al. High-throughput genotoxicity assay identifies antioxidants as inducers of DNA damage response and cell death. Proc Natl Acad Sci U S A. 2012 Apr 3;109(14):5423-8.
In the case of `CC[C@H]1[C@@H](C)[C@@H](c2cc(OC)c(OC)cc2OC)[C@H](C)[C@@H](c2cc(OC)c(OC)cc2OC)[C@@]12C=C(OC)C(=O)C=C2OC`, the Potency entry is “inactive”. As for `[C-]#[N+][C@@]12C(=O)[C@@H]3[C@@H](O[C@@]4(C(=O)N(C)c5cccc1c54)C3(C)C)C(=O)[C@@]2(C)C=C`, the Potency entry was “inactive”.

As to `CO[C@H]1[C@@H](OC(=O)/C(C)=C\[C@@H]2O[C@@H]2[C@H]2O[C@H]2C)[C@H](O)[C@H](OCC23C[C@@H]4[C@H](C)CC[C@H]4C4(C=O)CC2C=C(C(C)C)C34C(=O)O)O[C@@H]1C` (stereo not given in full), the Potency entry was “inactive”.

For the molecule `CC[C@H](O)CCCCC[C@@H]1NC(=O)[C@H]2CCCCN2C(=O)[C@H]([C@H](C)CC)NC(=O)[C@H](Cc2cn(OC)c3ccccc23)NC1=O`, the Potency result is “inactive”.

With `C[C@@]12C[C@@H](C[C@@H]3C(=O)O[C@@H](c4ccoc4)[C@H](OC(=O)c4ccccc4)[C@@H]31)OC2=O`, the Potency entry was “inactive”. In the case of `COc1cc(C2OCC3C(c4ccc(O)c(OC)c4)OCC23)ccc1O` (stereo not given), the activation was 3.68% [at 9.19 µM]. For `COc1cc([C@@H]2c3cc4c(cc3C[C@@]3(O[C@@H]5O[C@H](CO)[C@@H](O)[C@H](O)[C@H]5O)COC(=O)[C@H]23)OCO4)cc(OC)c1OC`, the Potency entry was “inactive”. As to `O=C1CC(c2ccc(O)cc2)Oc2cc(O)cc(O)c21` (stereo not given), the Potency result is “inactive”. Regarding `COc1ccc2[nH]c3c(c2c1)CCN1C[C@H]2C[C@@H](OC(=O)c4cc(OC)c(OC)c(OC)c4)[C@H](OC)[C@@H](OC)[C@H]2C[C@H]31`, the Potency result is “inactive”. As for `CC(C)C[C@@H]1c2c(O)c(C=O)c(O)c(C=O)c2O[C@]2(C)C=C[C@@H](C(C)C)C[C@H]12`, the Potency entry is “inactive”. On to `C[C@@]12CCC[C@@](C)(C(=O)OP(=O)(O)OC[C@H]3O[C@@H](n4cnc5c(N)ncnc54)[C@H](O)[C@@H]3O)[C@H]1C[C@@H](O)[C@@]13C[C@@H](CC[C@@H]21)[C@](C)(O)C3`, for which the Potency result is “inactive”. Consider `C[C@@]1(CCC(=O)Nc2c(O)ccc(C(=O)O)c2O)C(=O)C=C[C@]23C[C@H]4C[C@H](O[C@@]4(C)C2)C31` (stereo not given in full), for which the Potency result was “inactive”. As to `C=C1CCC2C(C)(C(=O)O)CCC(CC/C(C)=C/C(=O)NC(CCC(N)=O)C(=O)O)[C@@]2(C)C1` (stereo not given in full), the Potency entry was “inactive”. On to `C=C[C@@]1(C)CC[C@@H]([C@H](C)C(C)=O)O1`, for which the Potency result was “inactive”. Consider `CN1CCc2cc3c(c4c2C1(C)C(=O)c1cc(O)ccc1-4)OCO3` (stereo not given), for which the Potency entry is “inactive”. For the molecule `CC1=C(C)C(=O)OC(C(C)C2(O)CCC3C4C5OC5C5(O)CC=CC(=O)C5(C)C4CCC32C)C1` (stereo not given), the Potency entry is “inactive”.

For the molecule `O=Cc1ccc2n1C[C@]1(C[C@H](O)[C@@H](CO)O1)OC2`, the Potency result is “inactive”.

Take `O=C1c2c(O)cc(O)cc2OC(c2ccc(O)cc2)C1O` (stereo not given): the Potency entry is “inactive”. `COC(=O)[C@@]12Oc3cccc(O)c3C(O)=C1C(=O)C[C@H](C)[C@H]2O`: the Potency entry is “inactive”. Still for that read-out and setting: the value for `CC(C)=CCC/C(C)=C/Cc1cc([C@@H]2CC(=O)c3c(cc(O)c(CC=C(C)C)c3O)O2)ccc1O` was “inactive”; that for `C=CC(C)(C)C(=O)[C@@H](C)[C@@H]1CC[C@@](C)(C=C)O1` was “inactive”; that for `CN1CC[C@@]23c4ccccc4N[C@@H]1[C@@]21CCN(C)[C@@H]3Nc2ccccc21` was “inactive”. Same read-out and setting: the value for `C/C=C(/C)c1cc(O)c(C)c2c1Oc1cc(O)cc(C)c1C(=O)O2` was “inactive”; that for `C[C@]12CCC[C@](C)(C(=O)O)[C@@H]1CC[C@@]1(C)c3cocc3CC[C@H]21` was “inactive”; that for `C=C1CC[C@@H](Br)C(C)(C)[C@]12CC=C(C)C(=O)C2` was “inactive”. Take `C/C1=C/[C@@H](C)[C@H](O)[C@@H](O)/C=C/CC/C=C/C(=O)O[C@@H]1[C@H](C)C(=O)/C=C/CC1CC(=O)NC(=O)C1`: the Potency result is “inactive”.

Regarding `CC(=O)N[C@H](C)c1nc(/C=C/C=C/C(=O)CC2CC(=O)CC[C@]2(C)O)cs1` (stereo not given in full), the Potency result was “inactive”.

`CC[C@H](C)[C@H]1NC(=O)[C@@H](NC(=O)C(C)C)[C@@H](C)OC(=O)[C@H](COC(=O)CNC(C)=O)NC(=O)[C@@H]([C@@H](C)O)NC(=O)[C@H](Cc2ccccc2)N(C)C(=O)[C@H](c2ccc(OC)cc2)NC1=O` (Isobutyryl-T[d(aIle)][Phg(4-OMe)][NMeF][d(aThr)]S([Gly-Ac]); ester 1-C): the Potency entry is “inactive”. On to `CN1CC[C@@]2([C@@]34CCN(C)[C@@H]3Nc3ccccc34)c3ccccc3N[C@@H]12`, for which the Potency entry is “inactive”. `CC(C)=CCC[C@]1(C)[C@H]2CC(=O)[C@@]3(CO3)[C@@H]1C2`: the Potency result was “inactive”. As to `C[C@@]12CCC[C@@](C)(C(=O)O)[C@H]1C[C@@H](O)[C@@]13C[C@@H](CC[C@@H]21)[C@](C)(O)C3`, the Potency entry was “inactive”. Turning to `COc1ccc([C@@H]2c3cc4c(cc3C(=O)C(C)C2C)OCO4)cc1OC` (stereo not given in full), the Potency entry is “inactive”.

For the molecule `C/C=C(/CO)C(=O)O[C@@H]1[C@H](O)[C@@H](C(=O)OC)O[C@@H]2C[C@H]3OC(n4cnc5c(N)ncnc54)[C@H](OC)[C@H]3O[C@@]12O` (stereo not given in full), the Potency entry is “inactive”. For `COC(=O)[C@@]1(C)CCC[C@]2(C)c3cc(OC)ccc3CC[C@@H]12`, the Potency result is “inactive”. On the same count and under the same terms, in the case of `O=C1CC(c2ccc(O)cc2)Oc2ccccc21` (stereo not given) it was “inactive”. As for `C[C@]12CC[C@]3(C1)[C@H](CC2=O)C[C@@H](OC(=O)c1ccccc1)[C@H]1[C@](C)(C(=O)O)CCC[C@@]13C`, the Potency result is “inactive”. Turning to `C[n+]1cc2cc(C(N)=O)[nH]c3c(=N)c(Cl)c(N)c1c23`, the Potency result is “inactive”.

For `COc1c(O)cc2c(c1O)C(=O)c1c(coc1C)C2=O`, the Potency result was “inactive”. In the case of `O=C1CC(c2ccc(O)cc2)Oc2cc(O)ccc21` (stereo not given), the Potency entry is “inactive”. Take `COc1cc2ccc(=O)oc2c(O)c1O[C@@H]1O[C@H](CO)[C@@H](O)[C@H](O)[C@H]1O`: the Potency result was “inactive”.
